Measurements from paper PMC4081100, “A DNA-binding-site landscape and regulatory network analysis for NAC transcription factors in Arabidopsis thaliana”.

Tests used:
Test in all cases: universal protein binding microarray (PBM); transcription factors of Arabidopsis thaliana; high values mean tight binding
Conditions in all cases: protein: recombinant; tags: GST; chain copies: 2; dsDNA, one strand shown
GST-ANAC092(1-176) = target: T1, GST-ANAC092(1-176) (Arabidopsis thaliana, UniProt Q9FKA0 1-176)
T1 sequence: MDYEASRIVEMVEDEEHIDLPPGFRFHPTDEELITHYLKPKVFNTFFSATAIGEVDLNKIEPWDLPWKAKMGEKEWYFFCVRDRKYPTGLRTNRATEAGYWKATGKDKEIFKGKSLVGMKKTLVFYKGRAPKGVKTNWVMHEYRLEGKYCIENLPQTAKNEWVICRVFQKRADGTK
Method in brief: (§1)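 Binding is expressed as the normalised enrichment score (E-score). Proteins carrying a GST tag, whether NAC-domain, full-length or DNA-binding-domain forms, were induced in cells, and zinc acetate was added for zinc-finger proteins. After purification on glutathione–Sepharose 4B and quantification by A280 or anti-GST western blot, each was applied in duplicate at 200 to 500 nM final to custom all-10-mer Agilent 4 × 180K arrays made double-stranded by primer extension. Gapped and ungapped 8-mers were scored.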

GST-ANAC019 NAC domain = target: T2, GST-ANAC019 NAC domain (Arabidopsis thaliana, UniProt Q9C932 14-162)
T2 sequence: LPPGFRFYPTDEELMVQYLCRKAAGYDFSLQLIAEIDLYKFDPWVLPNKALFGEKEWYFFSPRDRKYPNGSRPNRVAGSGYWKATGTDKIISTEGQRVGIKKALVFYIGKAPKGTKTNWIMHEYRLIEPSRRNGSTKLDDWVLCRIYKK
Method in brief: as §1

GST-ANAC055(1-171) = target: T3, GST-ANAC055(1-171) (Arabidopsis thaliana, UniProt Q9LDY8 1-171)
T3 sequence: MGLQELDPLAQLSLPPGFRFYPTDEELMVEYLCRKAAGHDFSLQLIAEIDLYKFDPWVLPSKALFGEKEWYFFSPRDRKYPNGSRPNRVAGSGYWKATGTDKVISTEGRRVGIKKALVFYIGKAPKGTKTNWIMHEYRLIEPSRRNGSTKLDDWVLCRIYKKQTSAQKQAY
Method in brief: as §1

GST-ATAF1 NAC domain = target: T4, GST-ATAF1 NAC domain (Arabidopsis thaliana, UniProt Q39013 7-158)
T4 sequence: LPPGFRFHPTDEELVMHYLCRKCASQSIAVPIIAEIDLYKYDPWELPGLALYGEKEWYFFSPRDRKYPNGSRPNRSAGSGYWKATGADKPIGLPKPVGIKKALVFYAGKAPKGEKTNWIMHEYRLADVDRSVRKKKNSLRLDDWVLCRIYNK
Method in brief: as §1

[1] = target: T5, GST-ANAC092(1-285) full length (Arabidopsis thaliana, UniProt Q9FKA0 1-285)
T5 sequence: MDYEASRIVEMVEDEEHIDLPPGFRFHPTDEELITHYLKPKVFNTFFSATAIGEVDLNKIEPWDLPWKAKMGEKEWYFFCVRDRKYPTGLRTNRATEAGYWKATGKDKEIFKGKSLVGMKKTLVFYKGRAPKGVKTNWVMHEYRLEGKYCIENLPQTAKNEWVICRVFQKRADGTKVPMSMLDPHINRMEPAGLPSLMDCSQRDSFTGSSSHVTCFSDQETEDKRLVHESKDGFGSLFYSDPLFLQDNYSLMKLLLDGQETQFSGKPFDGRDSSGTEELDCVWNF
Method in brief: as §1

GST-NAP(1-166) = target: T6, GST-NAP(1-166) (Arabidopsis thaliana, UniProt O49255 1-166)
T6 sequence: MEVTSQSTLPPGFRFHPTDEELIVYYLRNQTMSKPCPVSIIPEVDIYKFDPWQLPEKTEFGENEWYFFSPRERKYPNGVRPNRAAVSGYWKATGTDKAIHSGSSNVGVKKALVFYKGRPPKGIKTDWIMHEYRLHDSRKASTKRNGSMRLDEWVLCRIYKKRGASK
Method in brief: as §1

GST-SND1(1-203) = target: T7, GST-SND1(1-203) (Arabidopsis thaliana, UniProt Q9LPI7 1-203)
T7 sequence: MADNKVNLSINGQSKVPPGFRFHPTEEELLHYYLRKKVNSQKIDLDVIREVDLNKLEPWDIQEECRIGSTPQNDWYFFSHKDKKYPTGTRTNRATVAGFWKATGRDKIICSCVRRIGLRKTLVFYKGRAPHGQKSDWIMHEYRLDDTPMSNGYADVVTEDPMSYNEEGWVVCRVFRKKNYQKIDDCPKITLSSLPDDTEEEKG
Method in brief: as §1

GST-VND3 NAC domain = target: T8, GST-VND3 NAC domain (Arabidopsis thaliana, UniProt Q9FH59 12-162)
T8 sequence: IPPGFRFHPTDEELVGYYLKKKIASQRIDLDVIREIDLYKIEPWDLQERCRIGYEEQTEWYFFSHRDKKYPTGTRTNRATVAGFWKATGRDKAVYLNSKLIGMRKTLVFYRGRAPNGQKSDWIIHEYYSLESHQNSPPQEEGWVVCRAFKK
Method in brief: as §1

GST-VND7 NAC domain = target: T9, GST-VND7 NAC domain (Arabidopsis thaliana, UniProt Q9C8W9 9-158)
T9 sequence: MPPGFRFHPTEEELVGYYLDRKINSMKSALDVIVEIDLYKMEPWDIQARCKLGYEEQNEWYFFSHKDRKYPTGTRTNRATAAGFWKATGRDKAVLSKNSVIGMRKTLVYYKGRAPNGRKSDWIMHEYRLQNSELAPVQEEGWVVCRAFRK
Method in brief: as §1

GST-NTL6(1-168) = GST-NTL6(1-168) (Arabidopsis thaliana, UniProt Q9SCK6 1-168)
Method in brief: as §1

GST-NST2(1-184) = target: T10, GST-NST2(1-184) (Arabidopsis thaliana, UniProt Q9M274 1-184)
T10 sequence: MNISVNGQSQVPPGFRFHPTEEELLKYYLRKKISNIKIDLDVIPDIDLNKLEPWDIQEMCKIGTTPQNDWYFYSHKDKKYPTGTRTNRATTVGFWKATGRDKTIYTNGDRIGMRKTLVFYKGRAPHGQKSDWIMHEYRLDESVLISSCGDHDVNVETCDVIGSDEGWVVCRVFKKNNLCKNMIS
Method in brief: as §1

GST-NTL8 NAC domain = target: T11, GST-NTL8 NAC domain (Arabidopsis thaliana, UniProt Q9XIN7 14-156)
T11 sequence: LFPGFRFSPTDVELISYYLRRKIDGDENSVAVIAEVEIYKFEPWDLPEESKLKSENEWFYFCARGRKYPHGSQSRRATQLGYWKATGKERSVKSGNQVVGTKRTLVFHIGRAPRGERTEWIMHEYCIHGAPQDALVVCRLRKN
Method in brief: as §1

Chain of GST-NTL6(1-168) (Q9SCK6 1-168): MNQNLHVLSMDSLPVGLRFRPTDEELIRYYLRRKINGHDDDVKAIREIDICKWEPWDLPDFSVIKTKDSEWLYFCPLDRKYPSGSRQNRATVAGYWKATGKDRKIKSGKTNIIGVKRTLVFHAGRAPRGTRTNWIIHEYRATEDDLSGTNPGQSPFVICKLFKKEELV

| Sequence | binding signal (GST-ANAC092(1-176)) | binding signal (GST-ANAC019 NAC domain) | binding signal (GST-ANAC055(1-171)) | binding signal (GST-ATAF1 NAC domain) | binding signal [1] | binding signal (GST-NAP(1-166)) | binding signal (GST-SND1(1-203)) | binding signal (GST-VND3 NAC domain) | binding signal (GST-VND7 NAC domain) | binding signal (GST-NTL6(1-168)) | binding signal (GST-NST2(1-184)) | binding signal (GST-NTL8 NAC domain) |
| --- | --- | --- | --- | --- | --- | --- | --- | --- | --- | --- | --- | --- |
| ATGCCGTG | 0.417 E-score | 0.453 E-score | 0.418 E-score | 0.35 E-score | 0.443 E-score | 0.397 E-score | 0.111 E-score | 0.399 E-score | 0.447 E-score | – | – | – |
| TAAAGCAA | 0.138 E-score | – | – | – | 0.293 E-score | – | 0.42 E-score | 0.135 E-score | 0.228 E-score | 0.134 E-score | 0.262 E-score | 0.15 E-score |
| GTTACGCA | 0.338 E-score | 0.301 E-score | 0.189 E-score | 0.2 E-score | 0.363 E-score | 0.263 E-score | 0.422 E-score | 0.317 E-score | 0.215 E-score | – | 0.219 E-score | – |
| AGAGGAAA | 0.115 E-score | – | – | 0.0666 E-score | 0.0695 E-score | – | 0.144 E-score | 0.0951 E-score | 0.0583 E-score | 0.126 E-score | – | 0.45 E-score |
| GAGGAAAA | 0.152 E-score | – | – | 0.1 E-score | 0.152 E-score | – | 0.142 E-score | 0.12 E-score | 0.114 E-score | 0.188 E-score | – | 0.402 E-score |
| ACGTCTCT | 0.0939 E-score | 0.451 E-score | 0.412 E-score | 0.452 E-score | 0.243 E-score | 0.381 E-score | 0.0793 E-score | 0.418 E-score | 0.442 E-score | – | 0.175 E-score | – |
| TGCACGCA | 0.419 E-score | 0.355 E-score | 0.255 E-score | 0.128 E-score | 0.458 E-score | 0.265 E-score | 0.342 E-score | 0.289 E-score | 0.32 E-score | – | 0.211 E-score | – |
| CACGTCAC | 0.445 E-score | 0.4 E-score | 0.396 E-score | 0.374 E-score | 0.464 E-score | 0.344 E-score | 0.328 E-score | 0.362 E-score | 0.395 E-score | – | 0.217 E-score | – |
| AGTTACGC | 0.273 E-score | 0.134 E-score | 0.0766 E-score | 0.124 E-score | 0.275 E-score | 0.115 E-score | 0.412 E-score | 0.103 E-score | 0.0942 E-score | – | 0.245 E-score | – |
| AACACGGA | 0.298 E-score | 0.413 E-score | 0.397 E-score | 0.299 E-score | 0.274 E-score | 0.268 E-score | 0.0986 E-score | 0.319 E-score | 0.362 E-score | – | 0.173 E-score | – |
| ACACGTAA | 0.481 E-score | 0.477 E-score | 0.469 E-score | 0.439 E-score | 0.481 E-score | 0.465 E-score | 0.288 E-score | 0.461 E-score | 0.476 E-score | – | 0.316 E-score | – |
| ACGCAATC | 0.48 E-score | 0.285 E-score | 0.343 E-score | 0.298 E-score | 0.485 E-score | 0.386 E-score | 0.474 E-score | 0.355 E-score | 0.38 E-score | – | 0.384 E-score | – |
| CTACACGC | 0.361 E-score | 0.11 E-score | 0.0947 E-score | 0.186 E-score | 0.425 E-score | 0.192 E-score | 0.307 E-score | 0.147 E-score | 0.0812 E-score | – | 0.235 E-score | – |
| ACGTGTAC | 0.328 E-score | 0.309 E-score | 0.286 E-score | 0.279 E-score | 0.413 E-score | 0.278 E-score | 0.204 E-score | 0.267 E-score | 0.206 E-score | – | 0.201 E-score | – |
| TGGCGTAA | 0.44 E-score | 0.0928 E-score | 0.127 E-score | 0.16 E-score | 0.439 E-score | 0.101 E-score | 0.482 E-score | 0.191 E-score | 0.246 E-score | – | 0.346 E-score | – |
